# Test results taken from the supplement of paper PMC8728848.
# This is one part of a sample in which the strongest signals are shown more often than they occur.
# B1: SUN4P (Saccharomyces cerevisiae), P53616 (protein)
# chain: MGSSHHHHHHSSGLVPRGSHNGSIYGDLADFSGPYEKFEDGTIPCGQFPSGQGVIPISWLDEGGWSGVENTDTSTGGSCKEGSYCSYACQPGMSKTQWPSDQPSDGRSIGGLLCKDGYLYRSNTDTDYLCEWGVDAAYVVSELSNDVAICLTDYPGTENMVIPTYVQAGDSLPLTVVDQDTYYTWQGLKTSAQYYVNNAGISVEDACVWGSSSSGVGNWAPLNFGAGSSDGVAYLSLIPNPNNGNALNFNVKIVAADDSSTVNGECIYENGSFSGGSDGCTVSVTAGKAKFVLYN
# What was measured:
# Test in all cases: glycan array binding signal (z-score within array); higher = stronger binding
# Details in all cases: glycan notation: IUPAC condensed, linker removed; mutation: R276L
# [1] = biological target: Fuc(a1-2)Gal(b1-3)[Fuc(a1-4)]GlcNAc(b1-3)[Fuc(a1-3)[Gal(b1-4)]GlcNAc(b1-6)]Gal(b1-4)Glc
# In short: (§1)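 The binding signal is a Z-score computed within each array. Data were drawn from 3228 arrays in the Consortium for Functional Glycomics database, restricted to those with a known protein sequence. Scores were averaged over arrays of the same protein sequence at different concentrations or buffers, and over linkers, and negative values can be taken as non-binding.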
# [2] = biological target: Fuc(a1-2)Gal(b1-3)[Fuc(a1-4)]GlcNAc(b1-3)[Gal(b1-4)GlcNAc(b1-6)]Gal(b1-4)Glc
# In short: as §1
# [3] = biological target: Fuc(a1-2)Gal(b1-4)GlcNAc(b1-2)Man(a1-3)[Fuc(a1-2)Gal(b1-4)GlcNAc(b1-2)Man(a1-6)]Man(b1-4)GlcNAc(b1-4)GlcNAc
# In short: as §1
# [4] = biological target: Fuc(a1-2)Gal(b1-4)GlcNAc(b1-3)GalNAc
# In short: as §1
# [5] = biological target: Fuc(a1-2)Gal(b1-4)GlcNAc(b1-3)[Fuc(a1-2)Gal(b1-4)GlcNAc(b1-6)]GalNAc
# In short: as §1
# [6] = biological target: Fuc(a1-2)Gal(b1-4)GlcNAc6S
# In short: as §1
# [7] = biological target: Fuc(a1-2)[GalNAc(a1-3)]Gal(b1-3)GalNAc(b1-3)Gal(a1-4)Gal(b1-4)Glc
# In short: as §1
# [8] = biological target: Fuc(a1-2)[GalNAc(a1-3)]Gal(b1-3)GlcNAc
# In short: as §1
# [9] = biological target: Fuc(a1-2)[GalNAc(b1-3)]Gal
# In short: as §1
# [10] = biological target: Gal(a1-3)Gal(b1-3)[Fuc(a1-4)]GlcNAc(b1-2)Man(a1-3)[Gal(a1-3)Gal(b1-3)[Fuc(a1-4)]GlcNAc(b1-2)Man(a1-6)]Man(b1-4)GlcNAc(b1-4)GlcNAc
# In short: as §1
# Gal(a1-4)GlcNAc = biological target: Gal(a1-4)GlcNAc
# In short: as §1
# Gal(b1-2)Gal = biological target: Gal(b1-2)Gal
# In short: as §1
# Gal(b1-3)Gal = biological target: Gal(b1-3)Gal
# In short: as §1
# Gal(b1-3)GalNAc = biological target: Gal(b1-3)GalNAc
# In short: as §1
# Gal(b1-3)GalNAc(b1-3)Gal = biological target: Gal(b1-3)GalNAc(b1-3)Gal
# In short: as §1
# [11] = biological target: Gal(b1-3)GalNAc(b1-4)Gal(b1-4)Glc
# In short: as §1
# Gal(b1-3)GlcNAc = biological target: Gal(b1-3)GlcNAc
# In short: as §1
# [12] = biological target: Gal(b1-3)GlcNAc(b1-2)Man(a1-3)[Gal(b1-3)GlcNAc(b1-2)Man(a1-6)]Man(b1-4)GlcNAc(b1-4)GlcNAc
# In short: as §1
# [13] = biological target: Gal(b1-3)GlcNAc(b1-3)Gal(b1-4)Glc
# In short: as §1
# [14] = biological target: Gal(b1-3)GlcNAc(b1-3)Gal(b1-4)GlcNAc(b1-2)[Gal(b1-3)GlcNAc(b1-3)Gal(b1-4)GlcNAc(b1-6)]Man(a1-6)[Gal(b1-3)GlcNAc(b1-3)Gal(b1-4)GlcNAc(b1-2)Man(a1-3)]Man(b1-4)GlcNAc(b1-4)[Fuc(a1-6)]GlcNAc
# In short: as §1
# [15] = biological target: Gal(b1-3)[Neu5Ac(a2-6)]GalNAc
# In short: as §1
# [16] = biological target: Gal(b1-4)GlcNAc(b1-2)Man(a1-3)Man(b1-4)GlcNAc(b1-4)GlcNAc
# In short: as §1
# [17] = biological target: Gal(b1-4)GlcNAc(b1-2)Man(a1-3)[GlcNAc(b1-2)Man(a1-6)]Man(b1-4)GlcNAc(b1-4)GlcNAc
# In short: as §1
# [18] = biological target: Gal(b1-4)GlcNAc(b1-2)[Gal(b1-4)GlcNAc(b1-4)]Man(a1-3)[GlcNAc(b1-4)][Gal(b1-4)GlcNAc(b1-2)[Gal(b1-4)GlcNAc(b1-6)]Man(a1-6)]Man(b1-4)GlcNAc(b1-4)GlcNAc
# In short: as §1
# [19] = biological target: Gal(b1-4)GlcNAc(b1-3)Gal(b1-4)GlcNAc(b1-2)[Gal(b1-4)GlcNAc(b1-3)Gal(b1-4)GlcNAc(b1-6)]Man(a1-6)[Gal(b1-4)GlcNAc(b1-3)Gal(b1-4)GlcNAc(b1-2)Man(a1-3)]Man(b1-4)GlcNAc(b1-4)GlcNAc
# In short: as §1
# [20] = biological target: Gal(b1-4)GlcNAc(b1-3)Gal(b1-4)GlcNAc(b1-3)Gal(b1-4)GlcNAc(b1-2)Man(a1-3)[Gal(b1-4)GlcNAc(b1-3)Gal(b1-4)GlcNAc(b1-3)Gal(b1-4)GlcNAc(b1-2)Man(a1-6)]Man(b1-4)GlcNAc(b1-4)GlcNAc
# In short: as §1
# [21] = biological target: Gal(b1-4)GlcNAc(b1-3)Gal(b1-4)GlcNAc(b1-3)Gal(b1-4)GlcNAc(b1-2)[Gal(b1-4)GlcNAc(b1-3)Gal(b1-4)GlcNAc(b1-3)Gal(b1-4)GlcNAc(b1-6)]Man(a1-6)[Gal(b1-4)GlcNAc(b1-3)Gal(b1-4)GlcNAc(b1-3)Gal(b1-4)GlcNAc(b1-2)Man(a1-3)]Man(b1-4)GlcNAc(b1-4)[Fuc(a1-6)]GlcNAc
# In short: as §1
# [22] = biological target: Gal(b1-4)GlcNAc(b1-6)GalNAc
# In short: as §1
# Gal3S6S(b1-4)GlcNAc = biological target: Gal3S6S(b1-4)GlcNAc
# In short: as §1
# Gal4S6S(b1-4)GlcNAc = biological target: Gal4S6S(b1-4)GlcNAc
# In short: as §1
# GalNAc(b1-4)GlcNAc = biological target: GalNAc(b1-4)GlcNAc
# In short: as §1
# Glc(a1-6)Glc(a1-6)Glc = biological target: Glc(a1-6)Glc(a1-6)Glc
# In short: as §1
# [23] = biological target: GlcNAc(a1-4)Gal(b1-3)GlcNAc
# In short: as §1
# [24] = biological target: GlcNAc(a1-4)Gal(b1-4)GlcNAc(b1-3)Gal(b1-4)Glc
# In short: as §1
# [25] = biological target: GlcNAc(a1-4)Gal(b1-4)GlcNAc(b1-3)Gal(b1-4)GlcNAc
# In short: as §1
# [26] = biological target: GlcNAc(b1-3)Gal(b1-4)GlcNAc(b1-3)GalNAc
# In short: as §1
# [27] = biological target: Man(a1-3)[Man(a1-6)]Man(b1-4)GlcNAc(b1-4)GlcNAc
# In short: as §1
# [28] = biological target: Man(a1-3)[Man(a1-6)]Man(b1-4)GlcNAc(b1-4)[Fuc(a1-6)]GlcNAc
# In short: as §1
# [29] = biological target: Neu5Ac(a2-3)Gal(b1-3)GlcNAc
# In short: as §1
# [30] = biological target: Neu5Ac(a2-3)Gal(b1-3)[Neu5Ac(a2-6)]GalNAc
# In short: as §1
# Neu5Ac(a2-3)Gal(b1-4)Glc = biological target: Neu5Ac(a2-3)Gal(b1-4)Glc
# In short: as §1
# [31] = biological target: Neu5Ac(a2-3)Gal6S(b1-4)[Fuc(a1-3)]GlcNAc
# In short: as §1
# [32] = biological target: Neu5Ac(a2-3)[GalNAc(b1-4)]Gal(b1-4)Glc
# In short: as §1
# [33] = biological target: Neu5Ac(a2-6)Gal(b1-4)GlcNAc(b1-2)Man
# In short: as §1
# [34] = biological target: Neu5Ac(a2-6)Gal(b1-4)GlcNAc(b1-2)Man(a1-6)[GlcNAc(b1-2)Man(a1-3)]Man(b1-4)GlcNAc(b1-4)GlcNAc
# In short: as §1
# [35] = biological target: Neu5Ac(a2-6)GlcNAc(b1-4)GlcNAc
# In short: as §1
# [36] = biological target: Neu5Gc(a2-3)Gal(b1-3)GlcNAc
# In short: as §1
# [37] = biological target: Neu5Gc(a2-3)Gal(b1-4)GlcNAc(b1-3)Gal(b1-4)GlcNAc(b1-2)Man(a1-3)[Neu5Gc(a2-3)Gal(b1-4)GlcNAc(b1-3)Gal(b1-4)GlcNAc(b1-2)Man(a1-6)]Man(b1-4)GlcNAc(b1-4)GlcNAc
# In short: as §1
binder,measurement,setting,value
B1,glycan array binding signal (z-score),[1],-1.15
same,glycan array binding signal (z-score),[2],-0.39
same,glycan array binding signal (z-score),[3],-0.72
same,glycan array binding signal (z-score),[4],-0.667
same,glycan array binding signal (z-score),[5],-0.351
same,glycan array binding signal (z-score),[6],1.81
same,glycan array binding signal (z-score),[7],-0.881
same,glycan array binding signal (z-score),[8],-0.545
same,glycan array binding signal (z-score),[9],1.77
same,glycan array binding signal (z-score),[10],-0.029
same,glycan array binding signal (z-score),Gal(a1-4)GlcNAc,-0.2
same,glycan array binding signal (z-score),Gal(b1-2)Gal,0.046
same,glycan array binding signal (z-score),Gal(b1-3)Gal,1.8
same,glycan array binding signal (z-score),Gal(b1-3)GalNAc,2.6
same,glycan array binding signal (z-score),Gal(b1-3)GalNAc(b1-3)Gal,7.07
same,glycan array binding signal (z-score),[11],11.2
same,glycan array binding signal (z-score),Gal(b1-3)GlcNAc,-0.318
same,glycan array binding signal (z-score),[12],-0.366
same,glycan array binding signal (z-score),[13],-0.852
same,glycan array binding signal (z-score),[14],2.11
same,glycan array binding signal (z-score),[15],2.79
same,glycan array binding signal (z-score),[16],-0.274
same,glycan array binding signal (z-score),[17],-0.054
same,glycan array binding signal (z-score),[18],0.051
same,glycan array binding signal (z-score),[19],-0.671
same,glycan array binding signal (z-score),[20],0.667
same,glycan array binding signal (z-score),[21],2.41
same,glycan array binding signal (z-score),[22],-0.068
same,glycan array binding signal (z-score),Gal3S6S(b1-4)GlcNAc,1.73
same,glycan array binding signal (z-score),Gal4S6S(b1-4)GlcNAc,0.289
same,glycan array binding signal (z-score),GalNAc(b1-4)GlcNAc,-0.514
same,glycan array binding signal (z-score),Glc(a1-6)Glc(a1-6)Glc,-1.11
same,glycan array binding signal (z-score),[23],1.83
same,glycan array binding signal (z-score),[24],-1.22
same,glycan array binding signal (z-score),[25],-0.664
same,glycan array binding signal (z-score),[26],2.14
same,glycan array binding signal (z-score),[27],-0.241
same,glycan array binding signal (z-score),[28],-0.543
same,glycan array binding signal (z-score),[29],0.214
same,glycan array binding signal (z-score),[30],-0.468
same,glycan array binding signal (z-score),Neu5Ac(a2-3)Gal(b1-4)Glc,-1.01
same,glycan array binding signal (z-score),[31],-1.12
same,glycan array binding signal (z-score),[32],1.36
same,glycan array binding signal (z-score),[33],0.374
same,glycan array binding signal (z-score),[34],0.936
same,glycan array binding signal (z-score),[35],2.98
same,glycan array binding signal (z-score),[36],0.424
same,glycan array binding signal (z-score),[37],-0.663
